Assay results as given in PubChem BioAssay (NCATS).
Results filed as inconclusive are left out. Calls of active or inactive are those of the source. Unless noted, calls come from the whole dose curve; as a rule, active = well fitted curve in the direction sought with a large enough effect; inconclusive = small, poorly fitted or top-dose-only effect, or another doubt; inactive = no such curve, though single readings can be large; an effect the other way counts as inactive or inconclusive.

Key:
[1] = Cell Viability - BJ (AID 421; calls by dose curve;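 note: potency is the fitted concentration of half-maximal effect; cells exposed to compound for 40 hours at 37 °C before readout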); settings: BJ fibroblast viability, qHTS
How it was run: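 Normal human BJ foreskin fibroblasts, 1500/well in complete medium, treated 40 hr at 37 °C. Cellular ATP by CellTiter-Glo luminescence; normalized to DMSO and 100 uM tamoxifen, AC50 from Hill fit.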

[2] = Cell Viability - Jurkat (AID 426;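 active = dose-dependent loss of cell ATP signal giving a full or clear fitted curve, ranked by lower potency value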; note: potency is the fitted concentration of half-maximal effect); settings: qHTS
How it was run: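 Seed 5000 Jurkat E6-1 cells/well; add compound; incubate 40 hr at 37 °C; add CellTiter-Glo; wait 20 min at room temperature; read luminescence. Fit concentration-response with Hill equation for AC50.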

[3] = Cell Viability - Hek293 (AID 427;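 active = compounds whose dose-response curve shows a full or clear partial loss of cell viability, called from curve shape rather than a numeric limit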;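 note: potency is the fitted concentration of half-maximal effect; cells exposed to compound for 40 hours at 37 °C before reading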); settings: qHTS
How it was run: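 HEK293 cells in complete medium were exposed to compound for 40 hr at 37 °C, then cellular ATP was read by CellTiter-Glo luminescence. Data were normalized to DMSO (basal) and 100 uM tamoxifen (100% inhibition), and AC50 came from Hill fits.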

[4] = Cell Viability - HepG2 (AID 433; calls by dose curve;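 note: potency is the fitted concentration of half-maximal effect; potency for ATP loss meaning cytotoxicity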); settings: qHTS
How it was run: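 Cytotoxicity is scored as loss of intracellular ATP in HepG2 cells exposed to compounds for 40 h. Concentration-response curves, normalized to DMSO and 100 uM tamoxifen, give AC50 values.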

[5] = Cell Viability - MRC5 (AID 434; calls by dose curve;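 note: potency is the fitted concentration of half-maximal effect; potency reflects cytotoxicity seen as loss of intracellular ATP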); settings: MRC5 lung fibroblast viability, qHTS
How it was run: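 MRC5 normal human lung fibroblasts, 1500 cells/well, exposed to compound for 40 hr at 37 C. Cellular ATP was read by CellTiter-Glo luminescence; data normalized to DMSO and 100 uM tamoxifen, with AC50 from Hill fits.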

[6] = Cell Viability - SK-N-SH (AID 435; calls by dose curve;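 note: potency is the fitted concentration of half-maximal effect; compound exposure lasted 40 h at 37 °C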); settings: SK-N-SH neuroblastoma cell viability qHTS
How it was run: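 Cells seeded at 1500 per well and incubated 5 hr at 37 °C. Compound added, then 40 hr at 37 °C. CellTiter-Glo added, 20 min at room temperature, luminescence read.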

[7] = Cell Viability - N2a (AID 540); settings: N2a mouse neuroblastoma cell viability; activity change, negative = cytotoxicity: at 92.2 µM (top of the series);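 note: plate controls were DMSO alone for no effect and tamoxifen control for full effect; nearly all actives have a fitted effect of over 45% in size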
How it was run: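 First, 1500 N2a cells per well incubate 5 hr at 37 °C; next, compounds are added and incubated 40 hr at 37 °C; finally CellTiter-Glo is added and luminescence read after 20 min, with AC50 derived by Hill modeling.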

[8] = Cell Viability - NIH 3T3 (AID 541); settings: NIH 3T3 cell viability, qHTS; activity change, negative = cytotoxicity: at 92.2 µM (top of the series);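 note: plate controls were DMSO alone for no effect and tamoxifen positive control for full effect; nearly all actives have a fitted effect of over 25% in size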
How it was run: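 AC50 values reflect concentration-dependent loss of intracellular ATP in NIH 3T3 cells after 40 hr treatment in complete culture medium, quantified by luciferase-based luminescence.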

[9] = Cell Viability - HUV-EC-C (AID 542); settings: HUV-EC-C endothelial cell viability, qHTS; series mostly up to 92.2 µM; note: % is set by controls: 0 for no effect and ±100 for the full control effect; nearly all actives have a fitted effect of over 35% in size
How it was run: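 Decrease in cellular ATP, quantified by luciferase luminescence, reflects toxicity in normal human vascular endothelial HUV-EC-C cells given compound for 40 hr in complete culture medium. Values are AC50s from concentration-response curves.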

[10] = Cell Viability - H-4-II-E (AID 543); settings: H-4-II-E rat hepatoma viability; series mostly up to 92.2 µM; note: % is set by controls: 0 for no effect and ±100 for the full control effect; nearly all actives have a fitted effect of over 35% in size
How it was run: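 Here, cytotoxicity is measured in the rat hepatoma line H-4-II-E as loss of intracellular ATP after 40 hr compound treatment, detected by luciferase luminescence.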

[11] = Cell Viability - SH-SY5Y (AID 544); settings: SH-SY5Y neuroblastoma cell viability; viability change, negative = cytotoxic: at 92.2 µM (top of the series); note: nearly all actives have a fitted effect of over 55% in size
How it was run: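 Cytotoxicity is scored as a concentration-dependent fall in intracellular ATP in human SH-SY5Y cells treated 40 hr in complete culture medium. Potency is expressed as AC50 from a Hill equation fit.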

[12] = Cell Viability - Renal Proximal Tubule (AID 545); settings: renal proximal tubule cells viability, primary cells of rat origin; activity change, negative = cytotoxicity: at 91.7 µM (top of the series); note: nearly all actives have a fitted effect of over 40% in size
How it was run: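 Cytotoxicity is scored as a concentration-dependent drop in cellular ATP in primary rat renal proximal tubule cells exposed for 40 hr. AC50 derives from Hill modelling.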

[13] = Cell Viability - Mesenchymal (AID 546); settings: mesenchymal cells viability, qHTS; activity change, negative = cytotoxicity: at 91.7 µM (top of the series);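 note: cells exposed to compound for 40 hours before reading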
How it was run: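 Human kidney mesenchymal cells from normal renal glomeruli, 1000 cells/well, rested 5 hr at 37 °C, then treated 40 hr at 37 °C in complete medium. Cellular ATP read by CellTiter-Glo luminescence; AC50 from Hill-equation fits.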

[14] = Cellular Toxicity (caspase-3) HepG2 (AID 654); settings: HepG2 caspase-3 activation, luminescence; series mostly up to 92.2 µM;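 note: cells exposed to compound for 16 hours before reading; 0% = DMSO alone and 100% = caspase signal from 100 µM tamoxifen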
How it was run: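 qHTS, HepG2, 1500 cells/well, complete medium; cpd 16 h 37 °C; Caspase-Glo 3/7, 20 min RT; lum. Norm: DMSO vs 100 uM tamoxifen; AC50 Hill fit.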

[15] = Cellular Toxicity (caspase-3) HUV-EC-C (AID 656); settings: HUV-EC-C cells, caspase-3 activation (apoptosis); series mostly up to 92.2 µM
How it was run: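 Read-out: luminescence proportional to caspase 3/7 activity, measured 20 min after adding Caspase-Glo 3/7 reagent. Cells (HUV-EC-C) had received compound for 16 hr at 37°C. Increases relative to DMSO and 100 uM tamoxifen gave concentration-response AC50 values.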

[16] = Cellular Toxicity (caspase-3) SHSY5Y (AID 657); settings: SH-SY5Y caspase-3 activation; series mostly up to 91.7 µM
How it was run: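 Cells plated and incubated 5 h at 37 °C, dosed over a concentration range, incubated 16 h, then given Caspase-Glo 3/7 reagent for 1 h at room temperature before luminescence reading. Staurosporine (10 uM) defined full stimulation.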

[17] = Cellular Toxicity (caspase-3) MRC-5 (AID 659); settings: MRC-5 cells, luminescence, normalized: DMSO 0%, 10 µM staurosporine 100%; series mostly up to 91.7 µM
How it was run: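 MRC-5 human normal lung fibroblasts, 1500 cells/well, treated 16 h at 37 °C in complete medium. Caspase 3/7 measured by Caspase-Glo luminescence after 1 h at room temperature. Normalized to DMSO and 10 uM staurosporine; AC50 from Hill fit.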

[18] = Cellular Toxicity (caspase-3) Mesangial (AID 660); settings: mesangial cells, normalized: DMSO 0%, 100 µM tamoxifen 100%; series mostly up to 91.7 µM
How it was run: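 Concentration-response qHTS: compound-induced rise in caspase 3/7 luminescence in human mesangial cells after 16 h, normalized to DMSO and 100 uM tamoxifen controls.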

[19] = Cellular Toxicity (caspase-3) SK-N-SH (AID 661); settings: SK-N-SH caspase-3 activation, qHTS, DMSO as zero, staurosporine as full; series mostly up to 91.7 µM
How it was run: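 Caspase 3/7 activation is measured as a luminescence increase from aminoluciferin released by substrate cleavage in SK-N-SH cells after 16 hr compound treatment; values are AC50 from concentration-response curves.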

[20] = Cellular Toxicity (caspase-3) H-4-II-E (AID 663); settings: H-4-II-E rat hepatoma; Potency: caspase-3 activation; series mostly up to 92.2 µM;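 note: cells exposed to compound for 16 hr before readout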
How it was run: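 Rat hepatoma H-4-II-E cells (1500/well) plated 5 hr, then exposed to compound titrations for 16 hr at 37 °C. Caspase-Glo 3/7 luminescence read after 20 min at RT; data normalized to DMSO and 100 uM tamoxifen, AC50 from Hill fits.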

[21] = Cellular Toxicity (caspase-3) Hek293 (AID 664); settings: HEK293 caspase-3 activation, DMSO = 0%, 100 µM tamoxifen = 100%; at 92.2 µM (top of the series);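 note: cells exposed to compound for 16 h at 37 °C before readout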
How it was run: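 Activation of caspase-3/7 is measured as increased luminescence from cleaved peptide-aminoluciferin substrate in HEK293 cells treated 16 hours at 37 °C. AC50 values come from Hill-equation fits of concentration-response data.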

CC(CCC(=O)O)(c1ccc(O)cc1)c1ccc(O)cc1
inactive: Potency [1] > 92 µM | Potency [2] > 92 µM | Potency [3] > 92 µM | Potency [4] > 92 µM | Potency [5] > 92 µM | Potency [6] > 92 µM | activity change, negative = cytotoxicity [7] 8.91% | activity change, negative = cytotoxicity [8] -7.14% | Potency [9] | Potency [10] | Potency [11] | Potency [12] | Potency [13] | Potency [14] | Potency [15] | Potency [16] | outcome [17] | outcome [18] | outcome [19] | Potency [20] | caspase-3 activation [21] 1.18%
